# According to PubChem BioAssay AID493001 (Johns Hopkins Ion Channel Center, 2010):
# About 430 (23%) of roughly 1,900 compounds were called active.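 How the source made its calls: active means duplicate-averaged calcium rise in uninduced cells above buffer wells' mean plus 5 SD; inactive means the rest.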 Not all results are given here.
# Assay: compound-evoked calcium rise in non-induced M3R cells, confirmation, artefact control for RGS4 inhibitor project, cell-based, HEK293 M3R, no carbachol, second counter-screen (AID 493001)
# Conditions: Fluo-4 calcium, at 10 µM; hits give high values, normalised: buffer wells 0%, carbachol wells 100%
row,SMILES,calcium response (agonist-mode artifact)
1,Cc1cc(C)nc(S/C=C/C(=O)c2ccccc2)n1,inactive
2,Cc1nc(-c2ccccc2)sc1C(=O)/C=C/c1ccccc1,22.5% (active)
3,Cc1ccc(Nc2nc(N)nc(CN3CCN(Cc4ccccc4)CC3)n2)cc1Cl,inactive
4,COc1cc(/C=C2/C(=O)ON=C2C)ccc1OCc1ccccc1F,222% (active)
5,O=C(O)C(c1ccccc1)N1C(=O)/C(=C\c2ccc(-c3cccc(Cl)c3)o2)SC1=S (configuration not stated),599% (active)
6,Cc1ccc(-c2c3c(=O)n(C)c(=O)n(C)c3cn2-n2cnnc2)cc1,inactive
7,COc1ccc2c(c1OC)C(=O)OC2Nc1nc(-c2ccccc2)cs1 (configuration not stated),inactive
8,Oc1ccc(-c2[nH]ncc2-c2nc3ccccc3s2)c(O)c1,inactive
9,COc1ccc(/C(O)=C2/C(=O)C(=O)N(c3nc(C)c(C)s3)C2c2ccco2)cc1 (configuration not stated),inactive
10,COc1ccccc1C1C(C#N)=C(N)Oc2c1c(-c1ccccc1)nn2-c1ccccc1 (configuration not stated),8% (active)
11,O=[N+]([O-])c1c(NCCO)cc(Sc2nc3ccccc3s2)c2nonc12,114% (active)
12,O=C(O)c1ccc2c(=O)n3c(nc2c1)/C(=C/c1ccc(Cl)c([N+](=O)[O-])c1)CC3,inactive
13,Cc1ccc(Nc2nc(N)nc(CSc3nnc(C)s3)n2)cc1,inactive
14,COc1cc(Br)cc(/C=N/c2ncn[nH]2)c1O,inactive
15,C[C@H](NC(=O)c1nc[nH]c1C(=O)NCC(=O)OC(C)(C)C)c1ccccc1,inactive
16,O=C(O)c1ccc2c(c1)C(=O)N(c1ccc(/C=C/C(=O)c3ccccc3)cc1)C2=O,inactive
17,COc1ccc(OC)c(S(=O)(=O)N2CCCC(C(=O)N3CCC(C(N)=O)CC3)C2)c1 (configuration not stated),inactive
18,CCOC(=O)C1=NN(c2ccc(Cl)cc2)/C(=C/C2=NCCc3cc(OC)c(OC)cc32)S1,7% (active)
19,Cc1ccsc1/C=N/n1c(=S)[nH]nc(C)c1=O,inactive
20,O=C(N/N=C/c1ccccc1O)/C(=C/c1ccccc1)CCO,inactive
21,O=C(COC(=O)c1cccc(Br)c1)Nc1cccc2c1C(=O)c1ccccc1C2=O,inactive
22,COc1cc2c(cc1O)C(SC)=NC(C)(C)C2,inactive

row,SMILES,calcium response (agonist-mode artifact)
1,CC(C)Cc1nc(Nc2ccc(S(=O)(=O)N3CCCC3)cc2)c2nnn(Cc3ccccc3)c2n1,inactive
2,O=C(NCCCc1ccccc1)C1CCC(CNc2c(N3CCCCC3)c(=O)c2=O)CC1 (configuration not stated),inactive
3,CNCC(O)c1ccc(O)c(O)c1 (configuration not stated),inactive
4,C=CCSc1nc2c(c(=O)[nH]1)C(C(C)C)C(C#N)=C(N)O2 (configuration not stated),inactive
5,O=C1NC(c2ccc(-c3ccccc3[N+](=O)[O-])o2)C(C(=O)c2ccc(Cl)cc2)C(O)(C(F)(F)F)N1 (configuration not stated),7% (active)
6,c1ccc(C[C@H]2CNCCN2CCC23CC4CC(CC(C4)C2)C3)cc1,inactive
7,S=c1[nH]nc(-c2cccnc2)n1/N=C/C(Cl)=C\c1ccccc1,inactive
8,COc1ccc(S(=O)(=O)Nc2ccc(O)c(Sc3nc4ccccc4s3)c2)cc1,inactive
9,O=C(/C=C/c1ccc(Cl)c([N+](=O)[O-])c1)c1ccc(O)cc1,inactive
10,Nc1cccc(-c2cc(-c3ccccc3)nc(-c3cccc(N)c3)n2)c1,inactive
11,O=C(CCN1CCc2ccccc2C(O)(c2ccccc2)C1)c1ccc2c(c1)OCCO2 (configuration not stated),11.5% (active)
12,COc1cc(/C=C2/C(=O)NN(c3cccc(Cl)c3)C2=O)cc(Br)c1O,43.5% (active)
13,O=C(/C=C/Sc1ncn[nH]1)c1ccc(Cl)cc1,9% (active)
14,Cc1nn2c(=O)cc(COC(=O)c3ccc(NC(=O)C(C)(C)C)cc3)nc2s1,inactive
15,Cc1cc(-c2n[nH]c(=S)n2/N=C/C(Br)=C/c2ccccc2)n[nH]1,inactive
16,Cc1c(NC(=O)c2coc(=O)c(Br)c2)c(=O)n(-c2ccccc2)n1C,inactive
17,Cn1c(-c2ccco2)nc2cc3ccccc3cc21,inactive
18,COc1ccc(/C=C/C(=O)c2ccc(OC)cc2O)cc1,11.5% (active)
19,O=C(Nc1ccc(Cl)cc1)OCc1cc(-c2ccccc2)on1,inactive
20,CCc1ccc(C2C(C#N)=C(N)N(N3CCOCC3)C3=C2C(=O)CC(C)(C)C3)s1 (configuration not stated),inactive
21,COC(=O)C1CCN(C(=O)c2cc(=O)[nH]c3ccccc23)CC1,inactive
22,CCCCOC(=O)CNc1nnc(SCC(=O)OCC)[nH]c1=O,inactive

row,SMILES,calcium response (agonist-mode artifact)
1,CCC(c1nnnn1Cc1ccco1)N(Cc1cc2cc(OC)ccc2[nH]c1=O)C1CCCCC1 (configuration not stated),inactive
2,CCOc1ccc(NC(=O)C/C(C)=N/NC(=O)Cc2cccs2)cc1,inactive
3,COc1cc(/C=C2/SC(=S)N(Cc3ccccc3)C2=O)cc(OC)c1O,37.5% (active)
4,COCCCNC(=S)N(CCN(C)C)Cc1cc2cc3c(cc2[nH]c1=O)OCCO3,inactive
5,O=C1c2ccccc2NC(c2ccc(-c3cccc(Cl)c3)o2)N1O (configuration not stated),inactive
6,CCc1nnc(NS(=O)(=O)c2ccc(N=Cc3c(C)[nH]n(-c4ccc(C)cc4)c3=O)cc2)s1,inactive
7,Nc1ccccc1SC(C[N+](=O)[O-])c1ccccc1 (configuration not stated),26% (active)
8,CCCCC1S/C(=N/N=C/c2cccs2)NC1=O (configuration not stated),inactive
9,C#CCOc1ccc(/C=C2/C(=O)NN(c3ccccc3)C2=O)cc1OC,inactive
10,COC(=O)Cn1cc(/C=C/[N+](=O)[O-])c2ccccc21,11.5% (active)
11,CCn1c(O)c(N=NC2=NC(=O)CS2)c2cc(C)ccc21,inactive
12,Cc1nc(Nc2ccc(S(=O)(=O)N3CCCC3)cc2)c2nnn(Cc3ccccc3)c2n1,inactive
13,C=C(C)C(=O)O[C@H]1C/C(C)=C\C(=O)/C=C(\C)[C@H](O)[C@@H]2OC(=O)C(=C)[C@@H]21,inactive
14,COc1ccc(-c2csc(Nc3ccc(O)cc3)n2)cc1,inactive
15,COc1ccc(NCc2nnc(SCc3ccccc3)n2-c2ccc(OC)cc2)cc1,inactive
16,O=C(/C=C/c1ccc(Cl)c([N+](=O)[O-])c1)c1cccnc1,inactive
17,Cc1ccc(S/C(=N\S(=O)(=O)c2ccc(Cl)cc2)c2ccccc2)cc1,25% (active)
18,CNc1nc(Nc2ccc(C)c(Cl)c2)nc(N)c1[N+](=O)[O-],inactive
19,CS(=O)(=O)N(CC(O)Cn1c2ccccc2c2ccccc21)c1cccc2ccccc12 (configuration not stated),inactive
20,Cc1noc(NS(=O)(=O)c2ccc(N/C=C/C(=O)c3ccccc3)cc2)c1C,inactive
21,Cc1ccc(NC(=O)c2c(NC(=O)CCC(=O)O)sc3c2CCCCC3)cc1,inactive
22,CCOC(=O)[C@@H]1[C@H]2COc3ccc(Br)cc3[C@H]2N2C(=O)N(c3ccc(Cl)cc3)C(=O)[C@@]12C,inactive

row,SMILES,calcium response (agonist-mode artifact)
1,COc1ccc(C(C[N+](=O)[O-])n2nc(C)cc2C)cc1 (configuration not stated),16% (active)
2,O=C(NCc1ccccc1)c1ccc(S(=O)(=O)Nc2cccc(C(F)(F)F)c2)cc1,13% (active)
3,O=[N+]([O-])/C=C/c1ccc2c(ccn2Cc2ccccc2)c1,104% (active)
4,O=S(=O)(Nc1nccs1)c1ccc2c(c1)OCCO2,inactive
5,Brc1ccc(-c2csc(N/N=C/c3cccnc3)n2)cc1,inactive
6,Cc1ccc(/C=C2\CCn3c2nc2cc(C(=O)O)ccc2c3=O)c(C)c1,inactive
7,C1=C(N2CCOCC2)/C(=C/c2nc3ccccc3[nH]2)CC1,185% (active)
8,Cc1nn(C(C)C(=O)N2CCOCC2)c(=O)c2nn(-c3ccccc3)c(C)c12 (configuration not stated),inactive
9,Oc1ccc(/C=N/Nc2ccc(C(F)(F)F)cn2)cc1O,inactive
10,CCOc1ccc(/C=N/NC(=O)CSc2ccccn2)cc1O,inactive
11,C=CCOc1ccc(/C=C2/C(=O)ON=C2C)cc1OCC,10% (active)
12,CCOC(=O)C1CCN(C(c2cc3cc(C)cc(C)c3[nH]c2=O)c2nnnn2C2CCCCC2)CC1 (configuration not stated),inactive
13,CC(=O)Nc1ccc(S(=O)(=O)Nc2nc(-c3ccc(C(C)(C)C)cc3)cs2)cc1,inactive
14,CC(C)c1nc(SCC(=O)Nc2cccc(C(=O)O)c2)c2c3c(sc2n1)CCCC3,inactive
15,O=C1Nc2ccc(Br)cc2/C1=N/N=C/C1=C(N2CCOCC2)C(=C\c2ccccc2)/CC1,inactive
16,Cc1ccc(Sc2cc(N3CCOCC3)nc(-c3ccccc3)n2)cc1,17% (active)
17,O=C(Nc1ccccc1)OCc1cc(-c2ccc(Cl)cc2)on1,inactive
18,C#CCOc1ccc(/C=C2/C(=O)ON=C2C)cc1OCC,inactive
19,Cc1ccc(C)c(Cn2nnc3c(=O)[nH]c(C(=O)Nc4ccc(F)cc4)nc32)c1,inactive
20,Cc1ccc(SC(CC(=O)c2ccc(C(C)(C)C)cc2)C(=O)O)cc1 (configuration not stated),inactive
21,CCc1ccc2oc(-c3ccc(N)cc3)nc2c1,inactive
